Bioassay records as filed in PubChem.
ERK EGF inh = blocks ERK signaling stimulated by EGF | HEK293-V1b, EGF-stimulated phospho-ERK AlphaScreen | 0.41% of 130,000 active | Potency, µM (series often up to 11.5 µM), actives largely listed as inhibitors | AID 1454; active = well fitted inhibition curve with a large enough effect; note: nearly all actives have a fitted effect of over 55% in size
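V1b-HEK293, 1% FBS o/n; cpd 30 min 37C; EGF 25 nM final, 5 min; lyse 10 min; AlphaScreen beads 5 h RT. Normalized DMSO basal vs EGF max; Hill AC50.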
Hits are given with their value; . = inactive. Many of the other results were omitted from the sample, so hits are more common in it than they were.

SMILES | ERK EGF inh
COC(=O)c1c(NC(=O)c2ccc(OC(C)C)cc2)sc2c1CC(C)(C)NC2(C)C | 28µM
COc1ccc(CCN2C(=O)CC(NNC(=O)c3ccccc3Br)C2=O)cc1 (stereo not given) | .
CC/C=C\C/C=C\C/C=C\C/C=C\C/C=C\CCC(=O)O[C@H](COCCCCCCCCCCCCCCCC)COP(=O)([O-])OCC[N+](C)(C)C | .
CCOC(=O)CNC(=O)O[C@@H]1Cc2cc(OC)ccc2O[C@H]1c1cccc(OC)c1 | .
CN(C/C=C\c1ccccc1)Cc1cccc2ccccc12 | .
CC(C)CC1=NN2C(=N)/C(=C\c3coc4ccccc4c3=O)C(=O)N=C2S1 | .
Oc1ccc(Nc2ncnc3scc(-c4ccccc4)c23)cc1 | 22µM
CN(C)c1ccc(/C=N/NC(=O)c2ccccn2)cc1 | .
O=C(c1cccc(F)c1)N1CCC2(CC1)CCN(c1ccncc1)CC2 | .
CC(=O)Nc1ccc(NC(=O)c2cccc3c2-c2ccccc2C3=O)cc1 | .
CC[C@@]1(O)C(=O)COc2c1cc1n(c2=O)Cc2c-1nc1cccc(C(C)C)c1c2[Si](C)(C)C | .
CC1(C)CC(C(CCN(Cc2ccccc2)C(=O)c2ccco2)c2ccc(F)cc2)CCO1 (stereo not given) | 22µM
COc1cccc(/C=N/Nc2cc(Cl)nc(C)n2)c1O | .
COc1cccc(-c2ccc3ncnc(NC4CCNCC4)c3c2)c1 | .
CCCCC[C@H](O)/C=C/[C@@H]1[C@@H](C/C=C\CCCC(=O)O)[C@H](O)C[C@H]1O | .
O=C(O)c1ccc2cc(-c3ccc(O)c(C45CC6CC(CC(C6)C4)C5)c3)ccc2c1 | 25µM
Cc1cn(C2OC(COC(=O)c3ccccc3)C(OC(=O)c3ccccc3)C2OC(=O)c2ccccc2)c(=O)[nH]c1=O (stereo not given) | .
O=C1C(NS(=O)(=O)c2ccc(Cl)cc2)=C(N2CCCCC2)C(=O)c2ccccc21 | 14µM
CCN1CCN(C(=O)N[C@H](C(=O)N[C@@H]2C(=O)N3C(C(=O)O)=C(CSc4nnnn4C)CS[C@@H]23)c2ccc(O)cc2)C(=O)C1=O | .
CC(CCC#N)[N+](=O)[O-] (stereo not given) | .
CCCCC/C=C\C/C=C\C/C=C\C/C=C\CCCCCC(=O)NCC(=O)O | .
CC1=NN(c2ccccc2)C(=O)/C1=C\C=C\c1ccccc1 | 25µM
CC1=NN(c2ccccc2)C(=O)/C1=C/N(C)C | .
O=C(COc1ccc(Cl)cc1Cl)N1CCN(c2ccccn2)CC1 | .
c1csc(CNc2ncncc2-c2ccc3c(c2)OCO3)c1 | .
SMILES | ERK EGF inh
O=C(Nc1ccc(OC(F)(F)F)cc1)c1ccc(-n2cncn2)nc1 | .
COCc1ccc(CN2CCc3c([nH]c4ccccc34)C2C(C)(C)C)o1 (stereo not given) | .
N#C/C(=N\Nc1ccccc1[N+](=O)[O-])C(=N)N1CCCCC1 | .
CCN(CC)Cc1ccc(NC(=O)c2sc3cc(Cl)ccc3c2Cl)cc1 | 28µM
COc1ccc(OC)c(-c2c3cc(O)c(=O)cc-3oc3cc(O)c(O)cc23)c1 | 25µM
O=C(Nc1cccc(F)c1)N1CC[C@@]2(CCCN(C(=O)c3cnccn3)C2)C1 | .
COC(=O)c1ccc(C(NC(=O)OCc2ccccc2)/C(=C/[C@@H](C)C(=O)NCc2cc(C)n(C)n2)c2cccnc2)cc1 (stereo not given in full) | .
COc1cccc(-c2ccc3ncnc(NCc4cccs4)c3c2)c1 | 28µM
O=C1C(NS(=O)(=O)c2cccs2)=C(N2CCN(Cc3ccccc3)CC2)C(=O)c2ccccc21 | 16µM
CCN1/C(=C\C(=S)Nc2ccccc2)Sc2ccccc21 | .
O=C(N/N=C/c1ccco1)c1ccccc1OCc1ccc(Br)cc1 | .
CCOC(=O)Cc1csc(NC(=O)/C=C/c2ccc(Br)o2)n1 | 35µM
COc1cc2c(cc1OC)[C@@H]1CC(=O)[C@@H](CC(C)C)CN1CC2 | .
COc1ccccc1-c1cc(=O)c2cc(O)ccc2o1 | .
CC1(C)S[C@H]2C(NC(=O)[C@@H](N)c3ccc(O)cc3)C(=O)N2[C@@H]1C(=O)O (stereo not given in full) | .
CCCCC[C@H](O)/C=C/C=C\C/C=C\CCCCC(=O)O | .
O=C(c1cnccn1)N1CCC2(CC1)CN(Cc1nccs1)C2 | .
Cc1nnc(SCC(=O)N/N=C/c2ccc(-c3ccc(C)c(Cl)c3)o2)s1 | .
COC(=O)c1c(NC(=O)c2ccccc2)sc2c1CC(C)(C)NC2(C)C | .
Cc1cc(/C=C2/C(=O)N(C)C(=S)N2C)ccc1N1CCCC1 | 25µM
C[C@@H](C(=O)O)c1cccc(C(=O)c2ccccc2)c1 | .
O=C1C2=C(S[C@@H]3O[C@H](CO)[C@@H](O)[C@H](O)[C@H]3O2)C(=O)c2ccccc21 | .
COCCN1C(=O)N[C@@H](c2cccc(C(F)(F)F)c2)C(C(C)=O)=C1C | .
COc1cccc(-c2oc3ccccc3c(=O)c2O)c1 | .
C[C@@H]1C[C@](C)(C(=O)c2ccc3ccccc3c2)C=C1c1ccc2ccccc2c1 | .
SMILES | ERK EGF inh
CCOc1ccc2[nH]c3c(N4CCC5(CC4)OCCO5)ncnc3c2c1 | .
CCc1ccc(-n2cccc2/C=C2/C(=N)N3C(=NC2=O)SN=C3S(C)(=O)=O)cc1 | .
CC(C)Nc1oc(-c2ccccc2)nc1-c1cccc2ccccc12 | .
C=C1C2=CC(=O)OC(c3ccoc3)[C@]2(C)CCC1[C@]1(C)C=CC(=O)C(C)(C)C1CC(=O)OC (stereo not given in full) | .
N/C(Cc1ccccc1Sc1ccccc1)=N\O | .
Cc1sc2ncnc(N/N=C/c3cccc(O)c3)c2c1C | .
CCc1cccc(CC)c1NC(=O)CSc1nc2ccc(N3C(=O)C4C(C3=O)[C@H]3C=C[C@@H]4C3)cc2s1 (stereo not given in full) | .
CN(C)c1ccnc2c[cH-]cc12.[Fe].c1ccc(-[c-]2[c-](-c3ccccc3)[c-](-c3ccccc3)[c-](-c3ccccc3)[c-]2-c2ccccc2)cc1 (stereo not given) | 3.2µM
Cc1cnc(CN2CCc3c([nH]c4ccccc34)C2CC(C)C)[nH]1 (stereo not given) | .
CC(=O)NC1C(OCCOc2ccc(Cl)cc2Cl)OC(COC(C)=O)C(OC(C)=O)C1OC(C)=O (stereo not given) | .
NCCC[C@@H](CC(=O)N[C@@H]1CCCC[C@H]1C(=O)N[C@H](CC(=O)N[C@@H](CCC(=O)O)CC(=O)O)Cc1ccccc1)NC(=O)C[C@H](Cc1c[nH]c2ccccc12)NC(=O)[C@@H]1CCCC[C@H]1N | .
CC(C)[C@@H](CC(=O)N[C@@H]1CCNC[C@H]1C(=O)N[C@H](CC(=O)N[C@@H](CCC(=O)O)CC(=O)O)Cc1c[nH]c2ccccc12)NC(=O)C[C@H](Cc1ccccc1)NC(=O)[C@@H]1CCCC[C@H]1N | .
Cc1cccc(Nc2c([N+](=O)[O-])c(=O)n(C)c3ccccc23)c1 | .
CC(C)(C)c1ccc(C(=O)NC(=S)Nc2nc3c(s2)CCCC3)cc1 | .
COc1ccc(C(=O)N(O)c2ccccc2)cc1 | .
CC(=O)OCC(=O)[C@@]12OC(C)(C)O[C@@H]1C[C@H]1[C@H]3C[C@H](F)C4=CC(=O)C=C[C@@]4(C)[C@]3(F)[C@H](O)C[C@@]12C | .
COc1ccc(/C=C2\SC(=O)N(CC(=O)NCCC(C)C)C2=O)cc1OC | .
Cc1ccc(C(=O)N/N=C/c2ccc(-c3ccccc3[N+](=O)[O-])o2)cn1 | .
CC1(C)CCCC2(C)C3C(O)CC2(C)C(O)C31 (stereo not given) | .
